Reference: PubChem BioAssay
The source made the active and inactive calls. Unless noted, no rule for the calls is given here.

What was measured:
[1] = compounds binding Alexa647 anti-His antibody – biochemical, small-molecule microarray, 635 nm fluorescence, artefact control for SMM control protein annotation, primary screen (AID 1128); details: higher = more signal;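 also: score merges feature fluorescence with signal-to-noise for each printed compound spot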
[2] = tested on: Human papillomavirus type 1a E7 protein (residues 1-88); test: HPV1a E7 small-molecule binders, primary screen, biochemical, small-molecule microarray, residues 1-88, 635 nm (AID 1129); details: small-molecule microarray binding, fluorescence 635 nm; higher = more signal
[3] = biological target: Focal adhesion kinase 1 (Homo sapiens) (UniProt Q05397); test: PTK2 protein binding on printed compound slides – biochemical, small-molecule microarray, 635/667 nm fluorescence, BSA, DTT, primary screen (AID 1130); details: 635 nm fluorescence, higher = more signal;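 also: composite of spot emission at 667 nm and signal to noise over triplicate slides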
[4] = tested on: Fibrinogen (Alexa647-labelled); test: Alexa647-fibrinogen binding to printed small molecules – biochemical, small-molecule microarray, 635/667 nm fluorescence, artefact control for SMM control-protein annotation, profiling panel (AID 1131); details: fibrinogen-A647 binding fluorescence, higher = more signal;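 also: z-score merges 667 nm fluorescence with per-spot signal-to-noise over triplicate slides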
[5] = biological target: Follistatin (Homo sapiens) (UniProt P19883); test: FST protein binding to printed compounds – biochemical, small-molecule microarray, 635/667 nm fluorescence, primary screen (AID 1132); details: 635 nm fluorescence, higher = more signal
[6] = biological target: Fibroblast growth factor 2 (Homo sapiens) (UniProt P09038); test: basic fibroblast growth factor binding to printed compounds – biochemical, small-molecule microarray, 635/667 nm fluorescence, primary screen (AID 1133); details: FGF2, fluorescence 635/667, higher = more signal
[7] = JC-1 mitochondrial potential readout, lung cancer cells – cell-based, A549, JC-1 fluorescence, basal, 24 h, 100 nL, profiling panel (AID 1138); details: higher = more signal;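 also: A549 lung adenocarcinoma cells under basal conditions with no added stimulus; test concentration not given here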
Lefty1 = Lefty1 protein binding to printed compounds – biochemical, small-molecule microarray, 635/667 nm fluorescence, primary screen (AID 1139); details: fluorescence 635/667, higher = more signal
[8] = tested on: wheat germ agglutinin (Triticum aestivum), Alexa647-labelled; test: Alexa647-WGA lectin binding to printed small molecules – biochemical, small-molecule microarray, 635/667 nm fluorescence, artefact control for SMM control-protein annotation, profiling panel (AID 1140); details: WGA-A647 binding, 635 nm fluorescence, higher = more signal;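 also: score merges 667 nm feature emission with signal to noise over triplicate slides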
[9] = biological target: Luciferin 4-monooxygenase (Photinus pyralis) (UniProt P08659); test: inhibition of purified Photinus pyralis luciferase – biochemical, luminescence, purified enzyme, 2006 set, primary screen (AID 1141); details: purified firefly luciferase, SteadyGlo luminescence, 30 min; higher = more signal, called active from +8 up or from −8 down;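 also: cell-free assay with purified firefly luciferase at 100 ng per well in PBS; test concentration not given here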
[10] = tested on: Wnt5a (protein binding on small-molecule microarray); test: small molecules binding Wnt5a protein – biophysical, small-molecule microarray, 635/667 nm fluorescence, primary screen (AID 1142); details: 635 nm fluorescence, higher = more signal;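 also: fluorescence read at 667 nm with signal to noise per printed feature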
[11] = ATP-based viability of Huh7 replicon cells – cell-based, CellTiter-Glo luminescence, basal, 48 h, cytotoxicity control for HCV replication inhibitor project, primary screen (AID 1143); details: higher = more signal, called active from +8 up or from −8 down;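 also: Huh7 hepatoma cells carrying a hepatitis C replication reporter with no stimulus; test concentration not given here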
[12] = Pseudomonas biofilm growth suppression – PAO1 strain, BacTiter-Glo luminescence, LB-PBS, primary screen (AID 1144); details: P. aeruginosa PAO1 biofilm, 12 h, higher = more signal
[13] = basal CRE-LacZ reporter activity in PC12 – cell-based, unstimulated, primary screen (AID 1145); details: no forskolin, luminescence, 4.5 h, higher = more signal, called active from +8 up or from −8 down
[14] = forskolin-driven CRE-LacZ activity in PC12 – cell-based, CRE-LacZ reporter, forskolin-stimulated, primary screen (AID 1146); details: luminescence, 4.5 h, higher = more signal, called active from +8 up or from −8 down;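 also: PC12 cells with 6xCRE LacZ reporter stimulated by forskolin 10 µM; beta-galactosidase reporter signal reflecting CREB driven transcription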
[15] = biological target: Streptavidin (Streptomyces avidinii) (UniProt P22629); test: compounds binding control protein streptavidin – biophysical, small-molecule microarray, 635/667 nm fluorescence, artefact control for SMM compound annotation, primary screen (AID 1147); details: higher = more signal;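 also: signal reflects streptavidin binding to arrayed compounds as a control protein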
[16] = probe aInhba binding on compound microarray – biochemical, small-molecule microarray, 635/667 nm fluorescence, primary screen (AID 1148); details: higher = more signal;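 also: score merges 667nm spot fluorescence with signal-to-noise for antibody binding to printed compounds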
Torsin-1A (Homo sapiens) [17] = biological target: Torsin-1A (Homo sapiens) (UniProt O14656); test: TOR1A wild-type binding on microarray – cell lysate, small-molecule microarray, lysate, 635/667 nm, primary screen (AID 1149); details: COS7 hTOR1A-WT lysate, 635 nm fluorescence, higher = more signal
Torsin-1A (Homo sapiens) [18] = biological target: Torsin-1A (Homo sapiens) (UniProt O14656); test: torsin A mutant lysate binding on microarrays – cell lysate, small-molecule microarray, COS7 lysate, 635/667 nm fluorescence, primary screen (AID 1150); details: COS7 hTOR1A mutant lysate, 635 nm fluorescence, higher = more signal;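 also: score pools 667 nm emission and signal to noise measuring lysate protein binding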
[19] = tested on: Sonic hedgehog protein (Shh); test: Sonic hedgehog microarray binding compounds – biochemical, small-molecule microarray, 635/667 nm fluorescence, primary screen (AID 1151); details: 635 nm fluorescence, higher = more signal;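 also: Shh protein binding to compounds spotted on small-molecule microarray slides; score combines spot fluorescence intensity with signal-to-noise across triplicate slides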

Sequence of Follistatin (Homo sapiens) (P19883 whole entry, looked up): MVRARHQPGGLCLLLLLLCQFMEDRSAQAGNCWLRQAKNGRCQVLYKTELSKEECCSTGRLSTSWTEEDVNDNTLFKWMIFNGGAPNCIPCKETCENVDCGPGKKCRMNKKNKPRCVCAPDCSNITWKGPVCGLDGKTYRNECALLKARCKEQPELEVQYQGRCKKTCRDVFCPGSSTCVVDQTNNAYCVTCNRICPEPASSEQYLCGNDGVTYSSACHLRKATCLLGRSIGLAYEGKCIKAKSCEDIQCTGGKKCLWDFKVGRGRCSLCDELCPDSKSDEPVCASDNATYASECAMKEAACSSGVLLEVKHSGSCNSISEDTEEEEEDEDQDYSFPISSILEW
Sequence of Torsin-1A (Homo sapiens) (O14656 whole entry, looked up): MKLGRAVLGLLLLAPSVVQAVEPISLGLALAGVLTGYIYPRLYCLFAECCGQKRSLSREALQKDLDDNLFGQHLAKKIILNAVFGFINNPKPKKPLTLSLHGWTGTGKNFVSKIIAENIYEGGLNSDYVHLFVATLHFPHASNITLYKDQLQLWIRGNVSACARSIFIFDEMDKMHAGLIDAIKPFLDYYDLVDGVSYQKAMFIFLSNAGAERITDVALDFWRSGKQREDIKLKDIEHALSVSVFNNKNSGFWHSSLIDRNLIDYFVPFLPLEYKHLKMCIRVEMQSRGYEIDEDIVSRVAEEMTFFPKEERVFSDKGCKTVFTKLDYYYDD
Sequence of Streptavidin (Streptomyces avidinii) (P22629 whole entry, looked up): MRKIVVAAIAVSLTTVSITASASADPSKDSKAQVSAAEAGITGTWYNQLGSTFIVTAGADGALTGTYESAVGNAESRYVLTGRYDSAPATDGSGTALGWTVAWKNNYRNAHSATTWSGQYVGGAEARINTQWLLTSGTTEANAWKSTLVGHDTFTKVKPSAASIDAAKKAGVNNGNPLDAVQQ
Sequence of Focal adhesion kinase 1 (Homo sapiens) (Q05397 whole entry, looked up): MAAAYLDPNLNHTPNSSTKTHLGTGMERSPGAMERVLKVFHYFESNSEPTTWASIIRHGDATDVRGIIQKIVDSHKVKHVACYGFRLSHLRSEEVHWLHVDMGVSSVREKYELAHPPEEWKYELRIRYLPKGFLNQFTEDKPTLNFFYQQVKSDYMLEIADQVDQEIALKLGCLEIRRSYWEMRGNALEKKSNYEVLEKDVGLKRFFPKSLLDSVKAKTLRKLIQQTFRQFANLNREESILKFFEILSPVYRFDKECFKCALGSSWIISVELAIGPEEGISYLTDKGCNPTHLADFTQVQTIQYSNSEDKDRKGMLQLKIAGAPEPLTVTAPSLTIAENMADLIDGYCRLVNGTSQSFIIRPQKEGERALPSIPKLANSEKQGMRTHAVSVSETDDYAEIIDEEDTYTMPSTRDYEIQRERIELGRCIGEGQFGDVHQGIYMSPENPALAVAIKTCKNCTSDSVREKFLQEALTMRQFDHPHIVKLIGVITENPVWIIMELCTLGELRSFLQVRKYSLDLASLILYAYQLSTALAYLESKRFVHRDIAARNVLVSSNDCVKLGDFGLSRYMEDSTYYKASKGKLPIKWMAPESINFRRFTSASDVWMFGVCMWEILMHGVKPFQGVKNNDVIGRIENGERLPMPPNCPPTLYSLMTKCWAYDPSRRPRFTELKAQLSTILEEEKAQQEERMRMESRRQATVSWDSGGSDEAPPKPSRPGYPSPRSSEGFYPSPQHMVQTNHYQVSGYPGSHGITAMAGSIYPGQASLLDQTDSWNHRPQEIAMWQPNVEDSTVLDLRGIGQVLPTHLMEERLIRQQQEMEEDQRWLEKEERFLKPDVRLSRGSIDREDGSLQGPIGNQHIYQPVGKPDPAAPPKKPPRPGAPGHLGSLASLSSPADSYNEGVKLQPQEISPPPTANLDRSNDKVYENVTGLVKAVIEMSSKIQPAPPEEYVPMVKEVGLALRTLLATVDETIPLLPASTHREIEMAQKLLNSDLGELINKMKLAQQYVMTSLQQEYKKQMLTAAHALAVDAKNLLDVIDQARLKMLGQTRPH
Sequence of Luciferin 4-monooxygenase (Photinus pyralis) (P08659 whole entry, looked up): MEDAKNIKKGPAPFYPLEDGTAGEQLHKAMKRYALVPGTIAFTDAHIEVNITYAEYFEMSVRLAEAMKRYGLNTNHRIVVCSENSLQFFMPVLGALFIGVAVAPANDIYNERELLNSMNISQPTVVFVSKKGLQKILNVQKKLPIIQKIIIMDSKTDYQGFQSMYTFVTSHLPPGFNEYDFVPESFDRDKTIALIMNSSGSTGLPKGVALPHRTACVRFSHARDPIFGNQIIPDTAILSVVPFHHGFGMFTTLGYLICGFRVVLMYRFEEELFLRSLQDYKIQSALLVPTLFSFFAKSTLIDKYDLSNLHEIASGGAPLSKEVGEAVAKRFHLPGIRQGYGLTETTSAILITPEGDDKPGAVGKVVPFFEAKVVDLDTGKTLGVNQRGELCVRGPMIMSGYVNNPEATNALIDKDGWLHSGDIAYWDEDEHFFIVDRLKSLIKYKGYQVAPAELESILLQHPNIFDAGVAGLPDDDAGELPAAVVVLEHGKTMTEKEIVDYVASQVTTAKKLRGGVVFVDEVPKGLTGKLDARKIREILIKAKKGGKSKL
Sequence of Fibroblast growth factor 2 (Homo sapiens) (P09038 whole entry, looked up): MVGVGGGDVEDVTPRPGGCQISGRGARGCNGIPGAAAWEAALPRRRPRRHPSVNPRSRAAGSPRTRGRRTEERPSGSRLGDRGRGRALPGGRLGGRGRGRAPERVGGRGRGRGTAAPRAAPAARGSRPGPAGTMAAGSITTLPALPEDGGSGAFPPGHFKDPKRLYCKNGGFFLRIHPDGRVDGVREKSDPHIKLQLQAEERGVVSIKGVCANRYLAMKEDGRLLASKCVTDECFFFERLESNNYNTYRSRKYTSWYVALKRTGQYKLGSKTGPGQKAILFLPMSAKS

| SMILES | composite z-score [1] | composite z-score [2] | composite z-score [3] | composite z-score [4] | composite z-score [5] | composite z-score [6] | z-score [7] | composite z-score (Lefty1) | composite z-score [8] | z-score [9] | composite z-score [10] | z-score [11] | z-score [12] | z-score [13] | z-score [14] | composite z-score [15] | composite z-score [16] | composite z-score (Torsin-1A (Homo sapiens) [17]) | composite z-score (Torsin-1A (Homo sapiens) [18]) | composite z-score [19] |
| --- | --- | --- | --- | --- | --- | --- | --- | --- | --- | --- | --- | --- | --- | --- | --- | --- | --- | --- | --- | --- |
| CCCCN1CC=CC23O[C@@H]4C=CCCOC(=O)C4[C@H]2C(=O)N(CCCCCCO)[C@@H]3C1=O (stereo not given in full) | 0.435 | -0.268 | 0.0134 | -0.796 | 0.0593 | -0.88 | 0.807 | 1.28 | 0.379 | -0.947 (inactive) | -0.767 | 0.311 (inactive) | 0.844 (inactive) | 0.333 (inactive) | -0.199 (inactive) | -0.564 | -0.208 | -1.22 | -1.23 | 1.65 |
| COc1cc2c(cc1O)C(C1CC1)N(Cc1sc3ccccc3c1Cl)CC2 (stereo not given) | 1.53 | 0.87 | -0.0249 | 0.762 | 0.439 | 0.124 | -1.55 | -0.619 | 0.402 | -0.593 (inactive) | -0.207 | -5.05 (inactive) | 1.26 (inactive) | -0.671 (inactive) | 1.82 (inactive) | 0.583 | -0.024 | 1.45 | 0.982 | -0.206 |
| CCCC[C@@H]1C[C@H]1[C@@H](NC(=O)C(C)(C)C)c1ccc(C(F)(F)F)cc1 | 1.73 | 0.779 | 0.702 | -0.27 | -1.57 | -1.4 | -1.08 | -0.722 | -0.372 | -3.32 (inactive) | -0.96 | -4.27 (inactive) | 0.0317 (inactive) | 0.201 (inactive) | 1.44 (inactive) | 0.0267 | -0.0405 | -0.49 | -0.869 | -1.7 |
| C=CCC(OC(C)=O)[C@@H]1[C@@H](N(Cc2cc3ccccc3o2)C(=O)c2cccc3ccccc23)c2cc(OCCCO)ccc2N1C(=O)c1ccc(-c2ccccc2)cc1 (stereo not given in full) | -0.202 | 0.0155 | -0.166 | -0.827 | 0.791 | 0.401 | 0.461 | 0.218 | 0.297 | -0.219 (inactive) | 0.15 | -1.82 (inactive) | 0.861 (inactive) | 1.38 (inactive) | -0.654 (inactive) | 0.111 | -0.196 | 0.736 | 0.223 | 0.464 |
| CCCCCCc1nc(-c2cc(C)c(OC)c(C)c2)cc2c1[Si](C(C)C)(C(C)C)OC2 | -0.164 | 0.103 | 0.0497 | -0.419 | 0.578 | -0.143 | -0.693 | 0.275 | -0.239 | 1 (inactive) | -0.227 | -2.72 (inactive) | -0.661 (inactive) | -0.0989 (inactive) | 0.0738 (inactive) | 0.0643 | 0.131 | -0.646 | -0.384 | 0.985 |
